In PubChem BioAssay (EPA / NIEHS) one finds outcome and AC50 data, which are given here for 25 molecules.

A short description of test [1]: ATG_CRE_CIS: Attagene CIS-FACTORIAL HepG2 Assay for human cAMP Responsive Element (CRE) binding protein 3 (AID 2282926). Conditions: HepG2 CRE cis-reporter, Attagene multiplexed mRNA; actives raise or lower the signal. In a few lines:
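We dosed HepG2 cells bearing multiple cis-promoter reporter units for 24 h and measured reporter mRNA by RT-PCR with capillary electrophoresis detection. Bidirectional concentration-response fitting used DMSO as negative control.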

For test [2], the target named is CCAAT/enhancer-binding protein beta (Homo sapiens) (UniProt P17676). Kind of test: ATG_C_EBP_CIS: Attagene CIS-FACTORIAL HepG2 Assay for human CCAAT/Enhancer Binding Protein (C/EBP) beta (AID 2282927). Conditions: HepG2 Attagene cis-factorial transcription factor reporter; actives raise or lower the signal. In a few lines: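 HepG2, transient MRTU transfection, 24 h treatment. RT-PCR plus CE fluorescence; DMSO negative control, bidirectional fit.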

The nature of test [3]: ATG_CMV_CIS: Attagene CIS-FACTORIAL HepG2 Assay for human CMV (Internal Marker) (AID 2282928).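 Note: endpoint acts as a background internal control marker rather than a target.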 Conditions: HepG2 CMV promoter reporter, transcription factor profiling; actives raise or lower the signal. In a few lines: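 After transient transfection of HepG2 with reporter transcription units driven by cis-regulatory promoters, cells receive test chemical for 24 h. Labeled reporter amplicons, digested with HpaI, are sized and quantified by capillary electrophoresis against DMSO.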

Test [4] can be described thus: ATG_DR4_LXR_CIS: Attagene CIS-FACTORIAL HepG2 Assay for human Liver X Receptor (LXR), DR4 submotif (AID 2282929). Conditions: HepG2 Attagene DR4 cis-reporter, mRNA transcription; actives raise or lower the signal. In a few lines: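 Endogenous factor activity at a DR4 cis-element is read as reporter mRNA in transiently transfected HepG2 cells. Exposure lasts 24 h; transcripts are amplified, fluorescently labelled and sized by capillary electrophoresis, with DMSO as baseline.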

Test [5] deals with Aryl hydrocarbon receptor (Homo sapiens) (UniProt P35869). Kind of test: ATG_Ahr_CIS: Attagene CIS-FACTORIAL HepG2 Assay for human Aryl Hydrocarbon Receptor (Ahr) (AID 2282930). Conditions: HepG2 AhR cis-factorial reporter transcription; actives raise or lower the signal. A digest of the protocol: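 Endogenous factor activity is tracked through cis-promoter reporter units transfected into HepG2 cells. Transcript levels at 24 h are read by fluorescent RT-PCR and capillary electrophoresis, with activity in either direction scored relative to DMSO.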

Test [6] in a line: ATG_AP_1_CIS: Attagene CIS-FACTORIAL HepG2 Assay for human Activator Protein 1 (AP-1) (AID 2282931). Conditions: HepG2 Attagene cis-factorial AP-1 reporter mRNA; actives raise or lower the signal. In a few lines:
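Fluorescence of labelled PCR fragments separated by capillary electrophoresis gives reporter mRNA levels. HepG2 with transfected cis-regulated reporter units, 24 h exposure; DMSO serves as baseline for bidirectional curve fits.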

Test [7] can be described thus: ATG_AP_2_CIS: Attagene CIS-FACTORIAL HepG2 Assay for human Activator Protein 2 (AP-2) (AID 2282932). Conditions: HepG2 AP-2 cis-reporter, Attagene transcription factor profiling; actives raise or lower the signal. A digest of the protocol:
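Multiplexed mRNA reporter assay in HepG2: cis-regulated units report endogenous factor activity after 24 h treatment. Fluorescence from capillary electrophoresis of RT-PCR products gives the signal, with DMSO as baseline.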

The nature of test [8]: ATG_BRE_CIS: Attagene CIS-FACTORIAL HepG2 Assay for human Bone Morphogenetic Protein (BMP) Response Element (BRE) (AID 2282933). Conditions: HepG2 BMP response element reporter, Attagene transcription factor profiling; actives raise or lower the signal. In a few lines: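 Endogenous transcription factor activity read in transiently transfected HepG2 cells after 24 h chemical exposure. Bidirectional curve fitting against DMSO; readout is reporter transcript level by RT-PCR with capillary electrophoresis of labelled products.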

The target in test [9] is Retinoic acid receptor alpha (Homo sapiens) (UniProt P10276). Kind of test: ATG_DR5_RAR_CIS: Attagene CIS-FACTORIAL HepG2 Assay for human Retinoic Acid Receptor Alpha (RARE), DR5 submotif (AID 2282934).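 For AC50: reporter responds to endogenous RAR alpha beta and gamma in HepG2 not RARA alone.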 Conditions: HepG2 Attagene cis-factorial RARE DR5 reporter, mRNA; actives raise or lower the signal. A digest of the protocol: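 After 24 h of chemical exposure, transiently transfected HepG2 cells were lysed for total RNA; the DR5-regulated reporter transcript was quantified via RT-PCR and capillary electrophoresis, with activity fitted bidirectionally against DMSO.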

In test [10] the target is Transcription factor E2F1 (Homo sapiens) (UniProt Q01094). Kind of test: ATG_E2F_CIS: Attagene CIS-FACTORIAL HepG2 Assay for human E2F Transcription Factor 1 (AID 2282935). The settings on record: HepG2 Attagene cis-reporter, E2F reporter RNA transcripts; actives raise or lower the signal. In a few lines:
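Measures reporter transcript levels via RT-PCR with capillary electrophoresis detection in HepG2 cells harboring cis-regulated reporter units; 24 h post-dose; bidirectional curve fitting with DMSO as baseline.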

Calls of active or inactive are those of the source. Rule for the calls: active = hit-call score of the fitted dose curve at least 0.9, where 1 is the maximum; inactive = score below 0.9.

Sequence of Aryl hydrocarbon receptor (Homo sapiens) (P35869 whole entry, looked up): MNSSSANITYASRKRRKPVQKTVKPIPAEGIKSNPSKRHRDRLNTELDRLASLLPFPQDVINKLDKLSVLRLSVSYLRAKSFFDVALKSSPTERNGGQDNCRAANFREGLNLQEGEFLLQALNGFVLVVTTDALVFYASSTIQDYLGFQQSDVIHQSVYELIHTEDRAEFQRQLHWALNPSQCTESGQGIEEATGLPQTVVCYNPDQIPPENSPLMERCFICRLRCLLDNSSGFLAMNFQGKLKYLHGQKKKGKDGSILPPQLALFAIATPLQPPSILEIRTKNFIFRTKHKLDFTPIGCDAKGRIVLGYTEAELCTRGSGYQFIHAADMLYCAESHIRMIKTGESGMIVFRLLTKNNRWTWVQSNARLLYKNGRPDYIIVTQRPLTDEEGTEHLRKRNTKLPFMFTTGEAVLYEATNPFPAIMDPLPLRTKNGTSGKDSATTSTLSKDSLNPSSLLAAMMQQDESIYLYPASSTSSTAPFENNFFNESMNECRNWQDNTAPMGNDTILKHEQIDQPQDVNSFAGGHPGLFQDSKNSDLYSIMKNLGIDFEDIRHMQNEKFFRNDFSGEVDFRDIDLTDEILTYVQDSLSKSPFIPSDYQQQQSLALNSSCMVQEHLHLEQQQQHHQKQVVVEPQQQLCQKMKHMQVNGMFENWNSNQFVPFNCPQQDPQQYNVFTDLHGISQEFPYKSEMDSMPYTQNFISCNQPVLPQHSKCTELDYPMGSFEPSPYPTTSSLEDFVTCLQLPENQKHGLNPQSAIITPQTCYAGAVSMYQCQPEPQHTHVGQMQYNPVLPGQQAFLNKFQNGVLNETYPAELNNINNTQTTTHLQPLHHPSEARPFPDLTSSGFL
Sequence of Retinoic acid receptor alpha (Homo sapiens) (P10276 whole entry, looked up): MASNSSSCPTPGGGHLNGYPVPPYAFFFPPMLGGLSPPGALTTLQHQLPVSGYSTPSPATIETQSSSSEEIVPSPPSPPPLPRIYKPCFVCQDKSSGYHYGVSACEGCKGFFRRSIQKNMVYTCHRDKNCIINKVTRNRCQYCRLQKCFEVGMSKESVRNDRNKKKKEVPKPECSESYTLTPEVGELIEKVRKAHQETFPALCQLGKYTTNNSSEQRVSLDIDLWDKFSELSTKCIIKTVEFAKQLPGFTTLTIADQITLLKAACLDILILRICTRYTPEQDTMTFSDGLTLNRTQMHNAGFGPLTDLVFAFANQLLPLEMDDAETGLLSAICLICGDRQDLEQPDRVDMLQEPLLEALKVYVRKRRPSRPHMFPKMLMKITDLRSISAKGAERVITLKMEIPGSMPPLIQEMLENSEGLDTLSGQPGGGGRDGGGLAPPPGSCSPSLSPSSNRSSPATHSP
Sequence of CCAAT/enhancer-binding protein beta (Homo sapiens) (P17676 whole entry, looked up): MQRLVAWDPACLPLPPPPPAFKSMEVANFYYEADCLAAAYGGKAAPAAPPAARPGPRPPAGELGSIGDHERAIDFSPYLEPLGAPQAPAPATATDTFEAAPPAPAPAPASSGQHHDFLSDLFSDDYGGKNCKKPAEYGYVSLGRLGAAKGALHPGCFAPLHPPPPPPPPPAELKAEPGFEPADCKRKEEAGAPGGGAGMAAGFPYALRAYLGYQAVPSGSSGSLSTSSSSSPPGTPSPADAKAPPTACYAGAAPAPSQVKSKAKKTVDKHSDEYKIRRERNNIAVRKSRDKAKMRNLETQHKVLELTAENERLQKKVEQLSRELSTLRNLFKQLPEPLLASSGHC
Sequence of Transcription factor E2F1 (Homo sapiens) (Q01094 whole entry, looked up): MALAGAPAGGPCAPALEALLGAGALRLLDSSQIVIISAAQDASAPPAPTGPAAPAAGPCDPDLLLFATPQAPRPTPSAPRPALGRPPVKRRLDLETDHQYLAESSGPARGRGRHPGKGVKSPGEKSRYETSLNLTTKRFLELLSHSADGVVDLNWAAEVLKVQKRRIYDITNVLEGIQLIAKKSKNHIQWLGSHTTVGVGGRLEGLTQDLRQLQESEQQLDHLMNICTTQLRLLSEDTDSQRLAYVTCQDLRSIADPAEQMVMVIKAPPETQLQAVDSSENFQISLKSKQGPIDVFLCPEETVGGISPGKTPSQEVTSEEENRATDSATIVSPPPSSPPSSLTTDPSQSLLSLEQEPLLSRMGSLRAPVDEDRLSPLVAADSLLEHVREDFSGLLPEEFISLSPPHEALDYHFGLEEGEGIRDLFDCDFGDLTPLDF

Take `C=O`: the call in [1], in test [2], in [3], in test [4], in test [5] and in [6] was inactive. Further, the result in [7], in test [8], in test [9] and in [10] was inactive.
For the molecule `O=C1CCCCCCCCCCCCCCO1`, the AC50 (in general, the midpoint of the concentration-response curve, whichever way the signal moves) in test [1] was 120 µM (active); in test [3], 100 µM (active); in test [4], 181 µM (active); in test [5], 145 µM (active); in test [6], 46.2 µM (active); in [9] it was 100 µM (active). Moreover, the outcome in test [2], in [7], in test [8] and in test [10] was inactive.
Take `C[C@H]1C[C@@H]2[C@H]([C@@H](O)C[C@@]3(C)[C@H]2CC[C@]3(O)C(=O)CO)[C@@]2(C)C=CC(=O)C=C12`: the call in test [1], in test [2], in test [3], in test [4], in test [5] and in test [6] was inactive. The call in test [7], in test [8], in test [9] and in test [10] was inactive.
For `O=S(=O)(O)c1cccc2c(S(=O)(=O)O)cccc12`, the outcome in test [1], in test [2], in test [3], in [4], in [5] and in test [6] was inactive. Further, the outcome in test [7], in [8], in [9] and in [10] was inactive.
In the case of `O=C(O)C[C@H](O)C[C@H](O)/C=C/c1c(C2CC2)nc2ccccc2c1-c1ccc(F)cc1`, the outcome in test [1], in test [2], in test [3], in test [4], in test [5] and in test [6] was inactive. The outcome in test [7], in test [8] and in [10] was inactive.
As for `CCCOCC(C)O` (stereo not drawn), the outcome in test [1], in [2], in [3], in test [4], in test [5] and in [6] was inactive. Besides, the molecule was called inactive in [7], in [8], in test [9] and in [10].
For `COC(C)CCO` (stereo not drawn), the molecule was called inactive in test [1], in test [2], in test [3], in [4], in [5] and in [7]. Also, the molecule was called inactive in [8], in test [9] and in test [10]. In addition, the AC50 in [6] is 42.4 µM (active).
`CC(C)(C)c1cc(CCC(=O)NN)cc(C(C)(C)C)c1O`: the result in [1], in test [2], in test [3], in test [4], in [5] and in [6] was inactive. Further, the outcome in test [7], in test [8], in [9] and in [10] was inactive.
Regarding `CCCCCCCCCCCCCCCCCC(=O)OCC(CC)CCCC` (stereo not drawn), the result in test [1], in test [2], in test [3], in test [4], in test [5] and in [6] was inactive. Besides, the outcome in [7], in test [8], in test [9] and in [10] was inactive.
With `O=S(=O)(O)NC1CCCCC1`, the call in [1], in [2], in [3], in [4], in test [5] and in [6] was inactive. For the same molecule, the outcome in test [7], in test [8], in test [9] and in [10] was inactive.
For the molecule `O=C(O)CN(CCN(CC(=O)O)CC(=O)O)CCN(CC(=O)O)CC(=O)O`, the outcome in test [1], in test [2], in [3], in test [4], in [5] and in [6] was inactive. Moreover, the call in test [7], in test [8], in [9] and in test [10] was inactive.
Take `CSc1nc(NC2CC2)nc(NC(C)(C)C)n1`: the molecule was classed as inactive in test [1], in test [2], in test [4], in [5], in test [7] and in test [8]. Further, the outcome in test [9] and in test [10] was inactive. In addition, the AC50 in test [3] was 60.5 µM (active); in test [6], 47.5 µM (active).
`CCCCCCOC(=O)CCCCC`: the molecule was classed as inactive in [1], in [2], in [3], in test [4], in [5] and in test [6]. In addition, the molecule was classed as inactive in test [7], in [8], in test [9] and in [10].
With `CCCCCCCCCCCCOCCO`, the outcome in test [1], in test [2], in [8], in test [9] and in [10] was inactive. For the same molecule, the AC50 in test [3] is 33.4 µM (active); in test [4], 51.7 µM (active); in test [5], 33.4 µM (active); in test [6], 50.2 µM (active); in test [7] it was 57.4 µM (active).
Consider `CC1COc2ccccc2N1C(=O)C(Cl)Cl` (stereo not drawn), for which the call in test [1], in test [2], in [3], in test [4], in test [5] and in test [7] was inactive. The molecule was classed as inactive in test [8] and in test [10]. Further, the AC50 in test [6] is 27.4 µM (active).
Take `C=C(C)[C@@H]1CC[C@@H](C)C[C@@H]1O`: the molecule was called inactive in [1], in [2], in test [3], in test [4], in test [5] and in [6]. The call in test [7], in [8] and in [10] was inactive.
Turning to `COc1ccc(Nc2ccccc2)c(C)c1`, the call in test [1], in [2], in [5], in [7] and in [10] was inactive. Further, the AC50 in test [3] is 100 µM (active); in test [4], 46 µM (active); in [6], 139 µM (active); in [8] it was 149 µM (active).
For the molecule `CN(C)c1ccc(O)c2c1C[C@H]1C[C@H]3[C@H](N(C)C)C(=O)C(C(N)=O)=C(O)[C@@]3(O)C(=O)C1=C2O`, the molecule was classed as inactive in test [1], in test [2], in test [3], in test [4], in test [5] and in [6]. The result in test [7], in test [8] and in test [10] was inactive.
Regarding `CC(=O)[C@H]1CC[C@H]2[C@@H]3CC=C4C[C@@H](O)CC[C@]4(C)[C@H]3CC[C@]12C`, the outcome in test [1], in [2], in test [3], in test [4], in test [5] and in test [6] was inactive. The molecule was called inactive in test [7], in test [8] and in [10].
Take `CC(=O)OCC=Cc1ccccc1`: the molecule was classed as inactive in test [1], in test [2], in test [3], in test [4], in test [5] and in test [6]. The call in [7], in test [8] and in [10] was inactive.
For the molecule `CCCCCCCCCCCCCOS(=O)(=O)O`, the molecule was called inactive in test [1], in test [2], in test [3], in test [4], in [5] and in [6]. Moreover, the call in test [7], in test [8] and in test [10] was inactive.
For `CC1(C)CCC(C)(C)c2cc(C(=O)Nc3ccc(C(=O)O)cc3)ccc21`, the result in [1], in test [2], in [3], in test [5], in test [6] and in test [8] was inactive. Further, the call in [10] was inactive. The AC50 in test [4] is 27.6 µM (active); in test [7], 66.6 µM (active).
As to `CC1=CCC(O)(C(C)C)CC1` (stereo not drawn), the call in test [1], in test [2], in test [3], in test [4], in test [5] and in test [6] was inactive. The result in test [7], in test [8] and in [10] was inactive.
For the molecule `CC(C)=CCC[C@H](C)CC=O`, the molecule was classed as inactive in test [1], in test [2], in test [3], in test [4], in test [5] and in test [6]. In addition, the result in [7], in test [8] and in [10] was inactive.
Turning to `N#Cc1ccc(CC(=NNC(=O)Nc2ccc(OC(F)(F)F)cc2)c2cccc(C(F)(F)F)c2)cc1`, the molecule was classed as inactive in [1], in test [2], in test [3], in [4], in test [6] and in [7]. In addition, the molecule was classed as inactive in test [8] and in test [10]. For the same molecule, the AC50 in [5] was 53.1 µM (active).
